Source: ChEMBL document CHEMBL3433997, “St. Jude Leishmania screening dataset” (2016)

target: Glucose transporter (Leishmania mexicana) (UniProt O61059); assay: ST_JUDE_LEISH: Cytotoxicity at 2uM final concentration against transgenic Leishmania Mexicana promastigotes LmGT2 that are glucose transport deficient and complemented with the L. Mexicana glucose transporter 2. Activity is measured by DNA content using SYBR green in vitro; format: functional

Compound	inhibition
Cc1cc(=NN=Cc2cccc(F)c2)c2ccc(F)cc2[nH]1	7.27%
COc1cc2c(cc1C(F)(F)F)N(C(=O)Nc1cc(-c3ccncc3)cc(-c3cccnc3)c1)CC2	-0.7%
Cc1cc(F)ccc1-c1nc(NCCCNCCc2ccccc2)nc2c1ccc(=O)n2-c1c(F)cccc1F	0.76%
Cc1cc(Nc2ccccc2)nc(Nc2ccccc2)n1	1.86%
Cc1ccc(Nc2nc(C)cc(NC3CC3)n2)cc1	7%
Cn1cnc2c(SCc3ccccc3OCc3ccccc3)ncnc21	4.68%
COc1ccc2ncc(F)c(CCN3CCC(CNCc4cccc5c4OCO5)CC3)c2n1	3.27%
CCC(C)CNC(=O)CN1CN(c2ccccc2)C2(CCN(C(=O)c3ccc(Br)cc3)CC2)C1=O (stereo not given)	0.82%
CC(Sc1nc(-c2ccccc2)c(-c2ccccc2)o1)C(=O)NC1CC1 (stereo not given)	0.3%
CC(C)N1CCC(Oc2ccc(CN3CCN(C(c4ccccc4)c4ccc(Cl)cc4)CC3)cc2)CC1 (stereo not given)	2.61%
Cc1[nH]c(C)c(-c2ccc(OCc3ccc(F)cc3)cc2)c(=O)c1Br	-1.56%
Cc1cccnc1CNc1nccc2c(C)c(C)[nH]c12	-0.37%
CC(=O)NCCNc1nccc(N2CCc3ncnc(Nc4ccc(OCc5ccccn5)c(Cl)c4)c3C2)n1	1.9%
CC1CNC(c2ccc(NC(=O)Nc3ccc(C4=NC(C)CN4)cc3)cc2)=N1 (stereo not given)	3.84%
COc1ccc2c(=O)c(I)c(C)[nH]c2c1	-3.12%
CC(=O)Nc1ncc(C(=O)Nc2ccc(-c3cccc(-c4nc5cc(F)ccc5[nH]4)c3)cc2)s1	6.95%
CCc1ccc(NC(=O)c2ccc(CN3CCCN(CC4CCCCC4)CC3)cc2)cc1	7.64%
Cc1ccc(C(=O)NC2CC2)cc1-c1ccc2c(cnn2S(=O)(=O)c2ccc(F)cc2)c1	0.4%
c1ccc2[nH]c(-c3ccc(-c4ccc(CN5CCCCC5)cc4)s3)nc2c1	-0.34%
CN1CCC(N(Cc2ccc(N3CCN(Cc4c[nH]c5ccc(Cl)cc45)CC3)nc2)C2CC2)CC1	10.7%

Compound	inhibition
OCCc1ccc(Nc2nccc(-c3nnc4ccccn34)n2)cc1	6.32%
CC(C)(C)c1nn(-c2ccccc2)c2[nH]c(=O)c(CNCc3ccc4c(c3)OCO4)cc12	3.39%
NS(=O)(=O)c1cccc(-c2ccc3nccc(-c4cccc(S(N)(=O)=O)c4)c3c2)c1	-1.04%
Cc1c[nH]c(-c2cccc(C(=O)NC3CCC(CCN4CCc5ccc(C#N)cc5CC4)CC3)c2)n1 (stereo not given)	1.55%
c1cc(CN2CCC(CCN3CCCCC3)CC2)cc(-c2csc(-c3nc4ccccc4[nH]3)c2)c1	4.01%
Cc1c(CNCCCNc2cc(=O)c3ccccc3[nH]2)sc(-c2ccco2)c1Br	13.9%
CNc1nc(N/N=C/c2cc3c(cc2[N+](=O)[O-])OCO3)nc(Nc2cccc(C(F)(F)F)c2)n1	2.16%
COc1ccc(-c2ccc3c(-c4ccc(F)cc4)cnc(N)c3c2)cn1	-0.22%
Cc1ccc(C)c(NC(=O)NC2CCN(c3ccnc(Nc4ccc(F)cc4)n3)C2)c1 (stereo not given)	-1.79%
COc1ccccc1CCNc1nc(C)cc(N[C@@H](Cc2ccccc2)C(=O)NCc2cccs2)n1	0.42%
O=C(Nc1ccccc1F)NC1CCN(c2ccnc(Nc3ccc(F)cc3)n2)C1 (stereo not given)	0.81%
Cc1cc(NC2CCN(CC3CCCCC3)CC2)nc(Nc2ccccc2Cl)n1	0.85%
COc1cc(-c2nc(-c3ccc(C(=O)c4ccc(F)cc4)cc3)c(-c3ccccc3)[nH]2)cc(OC)c1O	0.05%
COc1cccc(OCC2CCCN(CCCCNC(=O)c3ccc(NC(=O)c4ccc(Cl)cc4)cc3)C2)c1 (stereo not given)	-1.92%
COc1cc(NC(=O)/C=C/c2ccccc2OC(F)(F)F)cc(OCCN2CCCCC2)c1	1.67%
O=[N+]([O-])c1ccc2nc(Nc3ccc(Cl)c(Cl)c3)c(Nc3ccc(Cl)c(Cl)c3)nc2c1	1.69%
Oc1ccc(CCNCCCCNCCc2ccc(Cl)cc2)cc1O	-2.55%
COc1ccc2nccc(NCC3(O)CCN(CCc4ccc5c(c4)OCCO5)CC3)c2n1	0.15%
O=S(=O)(c1ccc2cc[nH]c2c1)N1CCC[C@@H]1CCN1CCC(c2c[nH]c3cnccc23)CC1	2.1%
CC(C)[C@H](NC(=O)NC1CCC(CCN2C3CCC2CC(OC(=O)C(CO)c2ccccc2)C3)CC1)C(O)(c1ccccc1)c1ccccc1 (stereo not given in full)	1.15%
